{"source": "PubChem BioAssay AID449762", "about": "(Southern Research Specialized Biocontainment Screening …, 2010)", "note": "Among all 330,000 compounds or so, about 1,900 (0.58%) were called active. Not shown: some 4% with an inconclusive outcome. A selection follows. Measured potencies and affinities stand elsewhere. A number with no mark means an inactive call. Rule as the data show it: inconclusive = inhibition above about 70% without an active follow-up result; inactive = below that.", "data": [{"assay": "M. tuberculosis growth inhibition, HTS (AID 449762);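 also: bacterial growth assessed after seven days of incubation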", "settings": "M. tuberculosis H37Rv growth inhibition, 7H9 media; at 25 µM; hits give high values", "units": {"inhibition": "%"}, "values": [{"smiles": "CCCCCC(=O)NCc1c(C(F)(F)F)nn(C)c1N1CCOCC1", "inhibition": -1.96}, {"smiles": "O=C(C[N+]12CCN(CC1)CC2)NCCc1ccc(Cl)cc1Cl", "inhibition": -3.14}, {"smiles": "O=C(CN1CCNC(=O)C1)NCCc1ccc(Cl)cc1Cl", "inhibition": -0.1}, {"smiles": "COc1ccc(OC)c(NC(=O)c2cccnc2Sc2cc(C)ccc2C)c1", "inhibition": 8.29}, {"smiles": "CC(C)(C)c1ccccc1OCCOCCNCc1ccccc1", "inhibition": 2.6}, {"smiles": "Cc1ccc(S(=O)(=O)n2ccc3c(OCCOCCSCC(NC(=O)OC(C)(C)C)C(=O)O)cccc32)cc1", "note": "(stereo not drawn)", "inhibition": 0.6}, {"smiles": "O=C(CSc1nc2ccccc2[nH]1)Nc1ccc2[nH]c(=O)[nH]c2c1", "inhibition": 8.79}, {"smiles": "CC(=O)Nc1ccc(NC(=O)CSc2ncnc3sc(C)c(C)c23)cc1", "inhibition": -0.3}, {"smiles": "CNc1nc(-c2ccc3c(c2)CCN3C(=O)c2ccccc2F)c(C)s1", "inhibition": 9.7}, {"smiles": "O=C1/C(=C/c2ccccn2)SC(=S)N1NS(=O)(=O)c1ccccc1", "inhibition": 5.72}, {"smiles": "CCC(=O)NCCCCCCCCCNC(=O)CC", "inhibition": -4.93}, {"smiles": "CCC(=O)NCCCCCCNC(=O)CC", "inhibition": 0.18}, {"smiles": "C=CCn1c(SCC(=O)Nc2ccccc2F)nnc1C(C)NC(=O)c1ccccc1F", "note": "(stereo not drawn)", "inhibition": -12.4}, {"smiles": "Cc1ccc(-c2c(C)n([O-])c3c([n+]2=O)CCCCC3)cc1", "inhibition": -3.38}, {"smiles": "CCCCSc1nnc([C@H](CC(C)C)NC(=O)OC(C)(C)C)o1", "inhibition": -2.58}, {"smiles": "CC(C)C[C@H](NC(=O)OC(C)(C)C)c1nnc(SCc2ccccc2)o1", "inhibition": -3.57}, {"smiles": "COc1ccc(C)cc1S(=O)(=O)NCc1cccs1", "inhibition": 1.39}, {"smiles": "O=C(NCCc1ccc(Cl)cc1)c1ccc(OCC2CCCO2)cc1", "note": "(stereo not drawn)", "inhibition": 5.17}, {"smiles": "O=C(NC1CCCCC1)N1CCN(Cc2nc3ccccc3c(=O)[nH]2)CC1", "inhibition": -4.69}, {"smiles": "COc1ccc(NC(=S)NC(=O)C2CCC2)cc1", "inhibition": -0.22}, {"smiles": "CC(=O)Nc1ccc(NC(=S)NC(=O)C2CCCC2)cc1", "inhibition": -8.34}, {"smiles": "Cn1nc(C(F)(F)F)c(C(=O)Nc2ccc(F)cc2F)c1Sc1ccc(Cl)cc1", "inhibition": -9.99}, {"smiles": "COc1cc(-c2ccc3oc(-c4ccsc4)cc3c2)cc(OC)c1OC", "inhibition": 0.64}, {"smiles": "COc1ccc(-c2ccc3oc(-c4ccsc4)cc(=O)c3c2)cc1F", "inhibition": -0.47}, {"smiles": "O=C1c2ccccc2C(=O)N1CCc1csc(-c2cccc(F)c2)n1", "inhibition": 3.85}, {"smiles": "COC(=O)CC1C(=O)NCCN1C(=O)c1ccccc1", "note": "(stereo not drawn)", "inhibition": -6.14}, {"smiles": "Brc1cccc2sc(N3CCCC3)nc12", "inhibition": 6.95}, {"smiles": "Brc1ccc2nc(N3CCN(c4ccccc4)CC3)sc2c1", "inhibition": -4.96}, {"smiles": "COc1ccc(C(=O)Nc2ccccc2C(=O)NCCN2CCOCC2)cc1OC", "inhibition": 4.9}, {"smiles": "O=C(COC(=O)c1ccc2c(c1)OCCO2)Nc1cccc(S(=O)(=O)N2CCOCC2)c1", "inhibition": 9.61}, {"smiles": "COc1ccccc1C(=O)NCc1ccccc1", "inhibition": 10.8}, {"smiles": "C/C(=N\\NC(=S)NCc1ccccc1)c1ccc(Br)cc1", "inhibition": 6.33}, {"smiles": "COc1ccccc1C(=O)NNC(=O)CCC(=O)NCc1ccccc1", "inhibition": -3.02}, {"smiles": "COCCNC(=S)N/N=C(\\C)c1ccccc1OC", "inhibition": -6.36}, {"smiles": "CSc1ccccc1NC(=O)Nc1cccc(F)c1", "inhibition": 1.3}, {"smiles": "CC(C)(C)N(Cc1ccccc1)C(=O)COC(=O)CNC(=O)c1ccco1", "inhibition": 5.79}, {"smiles": "CC(C)C(NC(=O)c1cccs1)C(=O)NC1=NCCS1", "note": "(stereo not drawn)", "inhibition": -3.72}, {"smiles": "COc1cc(OC)cc(C(=O)N[C@H](C(=O)Nc2nc3ccc(S(C)(=O)=O)cc3s2)C(C)C)c1", "inhibition": 10.5}, {"smiles": "CCOC(=O)c1csc(NC(=O)c2cc(=O)c3ccccc3o2)n1", "inhibition": -0.69}, {"smiles": "CCOC(=O)c1sc(NC(=O)c2cc3ccccc3o2)nc1C", "inhibition": 3.64}, {"smiles": "COc1cccc(/C=N/Nc2nc(N3CCCC3)nc(N3CCCC3)n2)c1O", "inhibition": 3.67}, {"smiles": "COc1cc(/C=N/Nc2nc(Nc3ccccc3)nc(-n3nc(C)cc3C)n2)cc(OC)c1OC", "inhibition": 10.6}, {"smiles": "COc1ccc(NC(=S)N2CCC(N(C)CCN3CCOCC3)CC2)cc1", "inhibition": 2.62}, {"smiles": "COc1ccccc1C(=O)NCCC(=O)N1CCN(c2ccccc2O)CC1", "inhibition": 1.15}, {"smiles": "COc1ccc(-c2csc3nc(-c4ccccc4F)oc(=O)c23)cc1", "inhibition": -1.39}, {"smiles": "CCOc1ccccc1N1CCN(c2ncnc3scc(-c4ccc(OC)cc4)c23)CC1", "inhibition": -0.51}, {"smiles": "COc1ccc(-c2csc3ncnc(N4CCN(c5ccccc5Cl)CC4)c23)cc1", "inhibition": 50.3}, {"smiles": "COc1ccc(-c2nc3scc(-c4ccc(OC)c(OC)c4)c3c(=O)o2)cc1", "inhibition": 11.9}]}]}
